HP1b chromo inh: HTS for Inhibitors of HP1-beta Chromodomain Interactions with Methylated Histone Tails. Chromobox protein homolog 1 (Homo sapiens), P83916. AlphaScreen HP1-beta / biotin-H3K9me3 peptide binding. Potency, µM (titrated, usually from 114 µM), for inactives: at the top dose activity change, negative = inhibition, usual class: inhibitors. 390,000 compounds, 0.56% hits; further: nearly all actives have a fitted effect of over 70% in size
Target sequence (P83916 whole entry, looked up): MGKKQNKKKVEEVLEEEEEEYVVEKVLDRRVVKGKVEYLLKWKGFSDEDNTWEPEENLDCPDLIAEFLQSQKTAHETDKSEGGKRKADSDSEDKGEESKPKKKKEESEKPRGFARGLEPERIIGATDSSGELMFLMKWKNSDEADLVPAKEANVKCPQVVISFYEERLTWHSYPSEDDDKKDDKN
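AlphaScreen: HP1-beta (50 nM) preformed 30 min with biotin-H3(1-18)K9me3 peptide (50 nM) in PBS pH 7.4, 0.01% Tween-20. Compound added for 30 min at RT, then streptavidin donor/nickel chelate acceptor beads (10 ug/mL) for 30 min.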
BAZ2B inh: qHTS Assay for Inhibitors of BAZ2B; Bromodomain adjacent to zinc finger domain protein 2B (Homo sapiens), Q9UIF8; Potency, µM (titrated, usually from 114 µM), for the others: top-dose activity change, negative = inhibition, actives largely listed as inhibitors; AlphaScreen BAZ2B-H3K14Ac peptide displacement; 360,000 compounds, 4.4% hits; further: on the % scale 0 is the no-effect control and ±100 the full control effect; nearly all actives have a fitted effect of over 60% in size
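Inhibition is scored as reduced AlphaScreen emission. The BAZ2B/b-H3(5-23)K14Ac complex (50 nM each) in PBS pH 7.4, 0.01% Tween-20 meets compound (up to 110 uM) for 30 min at RT before bead addition.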
G9a inh: qHTS Assay for Inhibitors of Histone Lysine Methyltransferase G9a; G9a H3K9 monomethylation, AlphaScreen, 2 h; Potency, µM (highest dose often 102 µM), for the others: top-dose activity, negative = inhibition, most hits filed as inhibitors; 350,000 compounds, 8.8% hits; further: on the % scale 0 is the no-effect control and ±100 the full control effect; nearly all actives have a fitted effect of over 75% in size
Target sequence (Q96KQ7 913-1193 limits assumed): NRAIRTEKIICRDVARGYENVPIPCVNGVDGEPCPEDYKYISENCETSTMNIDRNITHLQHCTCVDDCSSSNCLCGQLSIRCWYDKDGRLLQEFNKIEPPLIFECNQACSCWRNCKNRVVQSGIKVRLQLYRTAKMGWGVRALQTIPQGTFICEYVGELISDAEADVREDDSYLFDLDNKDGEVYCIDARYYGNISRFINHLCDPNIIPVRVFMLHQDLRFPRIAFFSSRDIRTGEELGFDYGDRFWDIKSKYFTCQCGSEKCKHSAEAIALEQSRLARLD
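Compounds were preincubated with 20 nM G9a for 15 min, after which biotinylated H3K9 peptide (500 nM) and SAM (20 uM) started a 2 h room-temperature reaction. Monomethylated product was quantified by antibody-based AlphaScreen chemiluminescence.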
JMJD2A Tudor inh: qHTS Assay for Inhibitors of JMJD2A-Tudor Domain | AID 504339, 2011 | Lysine-specific demethylase 4A (Homo sapiens), O75164 | AlphaScreen JMJD2A-Tudor / H3K4me3 peptide binding | 390,000 compounds, 4.4% hits | Potency, µM (doses to about 114 µM), without a hit: at the top dose activity change, negative = inhibition, most hits filed as inhibitors; further: on the % scale 0 is the no-effect control and ±100 the full control effect; nearly all actives have a fitted effect of over 50% in size
L3MBTL1 inh: qHTS Assay for the Inhibitors of L3MBTL1; 230,000 compounds, 0.66% hits; Lethal(3)malignant brain tumor-like protein 1 (Homo sapiens), Q9Y468; AlphaScreen L3MBTL1–H3K9me1 peptide binding; Potency, µM (doses to about 57.1 µM), without a hit: top-dose activity, negative = inhibition, usual class: inhibitors; further: on the % scale 0 is the no-effect control and ±100 the full control effect; nearly all actives have a fitted effect of over 60% in size
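L3MBTL1 (50 nM) pre-complexed 30 min with biotinylated H3(1-15)K9me1 peptide (75 nM), then compounds added for 30 min at room temperature; AlphaScreen streptavidin donor/nickel chelate acceptor beads (10 ug/mL final) read after 30 min dark incubation.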
Sfp PPTase inh: qHTS Assay for Inhibitors of Bacillus subtilis Sfp phosphopantetheinyl transferase (PPTase) | 310,000 compounds, 3.5% hits | Biochemical Sfp PPTase activity, qHTS | Potency, µM, inactives show largest response in the series, negative = inhibition, usual class: inhibitors | AID 1490, 2009 | 4'-phosphopantetheinyl transferase ffp (Bacillus subtilis), Q9F4F7;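 further: the enzyme is Sfp with the accession as filed and its product quenches rhodamine fluorescence; 0% = enzyme reaction without inhibitor and -100% = no enzyme wells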
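Step 1, compound plus 15 nM Sfp-PPTase, 15 min, room temperature. Step 2, add rhodamine-CoA (5 uM) and BHQ-2-YbbR (12.5 uM). Step 3, read 525/598 nm fluorescence at 0 and 30 min.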
* = called active by the depositor; ? = inconclusive; nt = not tested or not shown; [ ] = another dose, or the depositor's remark. Only some compounds are listed: those with a hit (about 12% of all), similar ones and a draw of the others. The call rests on the fitted dose curve; in most records, active means well fitted curve in the direction sought with a large enough effect; inconclusive means small, poorly fitted or top-dose-only effect, or another doubt; inactive means no such curve, though single readings can be large; an effect the other way counts as inactive or inconclusive. Potency means the concentration at half of the fitted maximal effect.

SMILES	HP1b chromo inh	BAZ2B inh	G9a inh	JMJD2A Tudor inh	L3MBTL1 inh	Sfp PPTase inh
Cc1ccc2c(c1)c1c(n2CC(O)CNC(C)(C)C)CCCC1 (stereo not given)	-12%	45µM*	50µM*	45µM*	-7%	12%
CCC1=C2CC[C@H]3C(=O)NC(=O)[C@H]3[C@H]2[C@@]2(Cc3ccccc3)C(=NCC3CC3)OC(=O)N2C1=O	nt	nt	nt	nt	nt	4%
COc1ccccc1C(NC(C)=O)c1cc(Cl)c2cccnc2c1O (stereo not given)	36%	-13%	18%	?	nt	12%
COc1ccc(N2CCN(C(=O)Cc3ccc(OC)c(OC)c3)CC2)cc1	-19%	8%[0.457 µM]	3%[59 µM]	13µM*	-23%	7%
CCOc1ccccc1NC(=O)C1CCN(S(=O)(=O)c2c(C)noc2/C=C/c2ccco2)CC1	-5%	nt	?	-22%	nt	nt
O=C(c1cccc([N+](=O)[O-])c1)n1nc(-c2ccccc2)nc1NCc1ccccc1	-12%	-7%	45µM*	?	3%	3%
c1ccc(CSc2ncnc3c2oc2ccccc23)cc1	318%	nt	nt	121%	nt	nt
Cn1c(N)c(C(=O)COC(=O)Cc2ccc(Cl)cc2)c(=O)n(C)c1=O	27%	3%	-6%	-8%	-1%	nt
COc1ccc(NS(=O)(=O)c2ccc(C(=O)N3CCCCCC3)cc2)cc1	30%[57 µM]	nt	nt	-8%	12%	nt
CSc1nnc(-c2sc3cc(C(F)(F)F)cnc3c2-c2ccccn2)n1C	35%	11%	3%[59 µM]	-17%[57.1 µM]	nt	1%
C#CCOCCOCCOCCNc1nc(N2CCN(C(=O)[C@H](CCC(=O)O)n3cc(C(N)Cc4ccc(O)cc4)nn3)CC2)nc(N2CCN(C(=O)[C@H](CCC(=O)O)n3cc(C(N)CC(C)C)nn3)CC2)n1 (stereo not given in full)	-1%	50µM*	?	32µM*	-7%	-19%
CC(=O)OCCCNc1cc(Sc2ccc(Cl)cc2)c2nonc2c1[N+](=O)[O-]	5%	-19%	?	-19%	-1%	50µM*
Cc1ccc(NC(=O)COC(=O)CNC(=O)c2ccc3ccccc3c2)c([N+](=O)[O-])c1	15%	-34%	-13%[59 µM]	-32%	-10%	4%
COc1cc(/C=N/Nc2ccccc2[N+](=O)[O-])cc(OC)c1O	-10%	?	7.1µM*	-25%	?	-1%
O=C(c1cc(S(=O)(=O)NCc2ccco2)ccc1Br)N1CCOCC1	33%	12%	-10%[12.7 µM]	-8%	-8%	nt
COC(=O)CSC1=C(C#N)C(=O)NC2(CCCCC2)S1	?	-36%	?	?	8%	25µM*
CN1CCN(C(=S)NC(=O)c2ccc(Cl)cc2)CC1	?	56µM*	28µM*	?	-9%	35µM*
CCOc1ccc(N2C(=O)CC(N3CCC(O)(c4ccc(Br)cc4)CC3)C2=O)cc1 (stereo not given)	38%	-3%	45µM*	-4%	nt	-15%
Cc1ccc(C(=O)CSc2nc(C)cc(=O)[nH]2)cc1	61%	-3%	50µM*	-14%	7%	1%
CCCn1c(SCC(=O)c2cc(C)ccc2C)n[nH]c1=O	35%	-21%	7.1µM*	-27%	nt	-1%
COC(=O)c1ccc(C(NC(=O)OCc2ccccc2)/C(=C/[C@@H](C)C(=O)NC2CCCCC2)c2cccnc2)cc1 (stereo not given in full)	nt	nt	nt	nt	nt	1%
COc1ccc(S(=O)(=O)N2CCOCC2)cc1NC(=O)c1cccc(Cl)c1	35%	7%	nt	5%	nt	-1%
COc1ccccc1N1C(=O)C2ON(c3ccccc3)C(c3ccc(N(C)C)cc3)C2C1=O (stereo not given)	nt	35µM*	8.9µM*	nt	-19%	45µM*
O=C(O)c1ccccc1Nc1ccccc1C(=O)O	-6%	-9%	79µM*	?	8%	7%
CC(C)(C)c1ccc(NC(=O)C2=CC=CN3CCS(=O)(=O)N=C23)cc1	24%	4%	5%[2.33 µM]	-10%	-1%	nt
SMILES	HP1b chromo inh	BAZ2B inh	G9a inh	JMJD2A Tudor inh	L3MBTL1 inh	Sfp PPTase inh
COC(=O)c1ccc(CNC(=O)c2c3c(nc4ccccc24)CCN(Cc2ccccc2)C3)cc1	37%	-1%	?	-29%	5%	-11%
O=[N+]([O-])c1ccc(Oc2cccc3cccnc23)c([N+](=O)[O-])c1	-24%	?	?	-19%	-1%	?
O=C1OC(C(=O)Nc2cc(C(F)(F)F)ccc2Cl)Cc2ccccc21 (stereo not given)	26%	?	-4%[59 µM]	-12%	nt	nt
CC(C)(C)C(=O)/C(=C\c1ccc([N+](=O)[O-])cc1)n1cncn1	nt	8%	?	nt	-3%	14µM*
CC(C(=O)N1CCN(C(=O)c2ccco2)CC1)N1C(=O)NC2(CCCCC2C)C1=O (stereo not given)	49%	-4%	?	6%	-6%	nt
CNCCOc1ccccc1OC(C)C	-25%	?	18µM*	2.2µM*	3%	-10%
CC1(C)Oc2ccc3ccc(=O)oc3c2/C(=C/NNC(N)=S)C1=O	-24%	50µM*	7.1µM*	?	nt	-1%
COc1ccc(CC(N)C(=O)NC2C(CO)OC(n3cnc4c(N(C)C)ncnc43)C2O)cc1 (stereo not given)	nt	nt	?	nt	nt	20%
COc1ccc(/C=C/C(=O)NCCc2ccc(S(N)(=O)=O)cc2)cc1	54%	-18%	-7%[59 µM]	9%	4%	10%
CCc1nc2sc(C(C)=O)c(N)c2c2c1CCCC2	91%	-6%	0%[12.7 µM]	30%	45%	-22%
CC(c1ccc(F)cc1)n1cc(C(=O)NCCN(C)C)nn1 (stereo not given)	55%	-36%	45µM*	4%	9%	17%
CCc1ccc(NC(=O)c2cnn3c(C)cc(C)nc23)cc1	nt	nt	nt	-9%	nt	nt
NS(=O)(=O)c1ccc(CNC(=O)c2ccc(S(=O)(=O)NCc3ccco3)cc2)cc1	28%	-7%	25%[12.7 µM]	-15%	-5%	nt
Cc1cc(C(=O)CSc2nnnn2C)c(C)n1-c1ccc2c(c1)OCCO2	-20%	?	?	?	nt	45µM*
CC(C)C[C@@H](CNCC(=O)[C@H](C)NC(=O)c1[nH]cnc1C(=O)N[C@@H](C)CN)NC(=O)c1nc[nH]c1C(=O)N[C@@H](Cc1ccccc1)C(=O)O	14%	nt	nt	79µM*	nt	nt
O=C(CSc1ncc(-c2ccc(Cl)cc2)[nH]1)Nc1ccccc1F	18%	-20%	10µM*	-2%	nt	nt
Cc1ccc(S(=O)(=O)NC(=O)Nc2cc(C)no2)cc1	32%	1%	12%[2.33 µM]	-8%	nt	16%
Cc1nc(Nc2nc3ccccc3o2)nc2c1CCC2	6%	nt	?	10µM*	0%	-2%
CN1CCN(C2=C(Cl)C(=O)N(c3ccc(Cl)cc3)C2=O)CC1	26%	nt	5µM*	40µM*	-7%	-13%
CCCn1c(CN2CCN(c3ccc(OC)cc3)CC2)nc2c1c(=O)[nH]c(=O)n2C	23%	-15%	25µM*	-20%	nt	nt

Screening results from PubChem.
